Assay outcomes as filed in PubChem BioAssay.
Shown are actives, neighbours in structure and some others; about 3.7% of the full set was active somewhere.
FMDV antiviral = antivirals against foot and mouth disease virus | FMDV antiviral cell-based qHTS | Potency, µM (series often up to 57.9 µM), without a hit: top-dose activity change, negative = inhibition, most hits filed as inhibitors | 410,000 tested, 1.2% active | AID 1159524; calls by dose curve; tested in HEK293T cells; further: read-out not given here; nearly all actives have a fitted effect of over 45% in size
Tb PYK inh = inhibitors of Trypanosoma brucei pyruvate kinase; Q57TT1; TbPYK enzyme, Kinase-Glo Plus ATP luminescence, 45 min; Potency, µM (series often up to 76.8 µM), for inactives: at the top dose activity, negative = inhibition, most hits filed as inhibitors; 410,000 tested, 0.12% active; further: nearly all actives have a fitted effect of over 50% in size
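T. brucei PYK with substrate was exposed to pin-transferred compounds across a concentration series, then started with 130 uM ADP (final). After 45 min at room temperature, Kinase-Glo Plus luminescence was read, normalized and curve-fitted.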
RE007 growth inh = less growth of the S. pombe RE007 Vpr strain | S. pombe RE007 Vpr strain, BacTiter-Glo ATP luminescence, 24 h | Potency, µM (highest dose often 92.2 µM), inactives show at the top dose activity change, negative = less growth, hits mostly inhibitors | 360,000 tested, 0.21% active | AID 651644; active means well fitted falling curve with a large enough effect; inconclusive means small, poorly fitted or top-dose-only effect; inactive means no such curve, though single readings can be large or run the other way; further: nearly all actives have a fitted effect of over 50% in size
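Fission yeast RE007 carrying one integrated HIV-1 vpr copy, seeded at OD 0.01 in PMG+AL medium with 23 nL pinned compound. Grown 24 h at 30 degrees; viability read by BacTiter-Glo luminescence after 5 min.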
Sm TGR inh = inhibitors of Schistosoma mansoni thioredoxin glutathione reductase; 360,000 tested, 3% active; Q962Y6; Potency, µM (series often up to 114 µM), for the others: at the top dose activity change, negative = inhibition, actives largely listed as inhibitors; purified TGR, DTNB reduction, TNB absorbance 405 nm; further: nearly all actives have a fitted effect of over 60% in size
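TGR 20 nM + NADPH 100 uM (dispensed conc.), cpd preinc 15 min RT; start with NADPH (500 uM addition) then DTNB (15 mM addition). Kinetic TNB absorbance, 405 nm filter. Four-parameter Hill fit across titration.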
* = called active by the depositor; ? = inconclusive; · = no result given; [ ] = dose if it differs, or a comment. Unless noted, the call rests on the fitted dose curve; in most records, active means well fitted curve in the direction sought with a large enough effect; inconclusive means small, poorly fitted or top-dose-only effect, or another doubt; inactive means no such curve, though single readings can be large; an effect the other way counts as inactive or inconclusive. On the % scale 0 is the no-effect control and ±100 the full control effect; potency means the concentration at half of the fitted maximal effect.

SMILES | FMDV antiviral | Tb PYK inh | RE007 growth inh | Sm TGR inh
Cc1oc(-c2ccccc2NC(=O)c2ccsc2)nc1CN(C)Cc1ccc2c(c1)CCCN2C | 3% | · | · | ·
CSc1ccccc1OCc1cc(C(=O)N(C)Cc2ccc(C)o2)no1 | 27% | ? | -20% | 7.9µM*
COc1ncc2nc(-c3ccc(F)cc3)c(=O)n(C)c2n1 | 10% | · | · | ·
CC(=O)Nc1ccc(NC(=O)C(C)OC(=O)c2ccc(-n3cnnn3)cc2)cc1 (stereo not drawn) | -15% | 4% | 3% | -6%
CCOC(=O)[C@H]1[C@H]2COc3ccc(C)cc3[C@@H]2N2C(=O)CN(Cc3ccc(C)cc3)C(=O)[C@@]12C | 0% | 1% | -19% | -10%
CC(C)(C)C1C/C(=C/c2ccccn2)C(=O)/C(=C/c2ccccn2)C1 (stereo not drawn) | 3.5µM* | 6% | -11% | 18µM*
CCN1C=C(Cc2ccc(F)cc2)C2=C(C1)C(c1ccc(F)cc1)C(C#N)=C(N)O2 (stereo not drawn) | ? | 2% | -3% | ?
Cn1nnnc1Sc1ncnc2scc(-c3ccccc3C(F)(F)F)c12 | ? | ? | · | 4µM*
CN1CCN(c2ccc(NC(=S)NC(=O)/C=C/c3ccco3)cc2)CC1 | 8% | -2% | ? | 50µM*
O=C(NCCN1CCOCC1)c1cnn(-c2ncc3c(n2)-c2ccccc2CC3)c1C1CC1 | -2% | · | · | ·
O=C(c1ccc(S(=O)(=O)c2ccccc2Cl)c([N+](=O)[O-])c1)N1CCN(Cc2ccccc2)CC1 | 11µM* | -7% | -7% | ?
Cc1ccc2c(CN3CCC(C)CC3)cc(=O)oc2c1 | 63% | 1% | -23% | -7%
COc1cccc(-c2csc3ncnc(Sc4nnnn4C)c23)c1 | 20µM* | 4% | · | ·
Oc1ccc2ccccc2c1-c1sc(Nc2ccccc2)n[n+]1-c1ccc(F)cc1 | -7% | -9% | -19% | 0%
Cc1cc(C(=O)NCCc2ccc(Cl)cc2)c2c(C)nn(-c3cccc(F)c3)c2n1 | 6% | -11% | · | 16%
CC1(C)CCN2CCC(C)(C)c3c(O)ccc1c32 | ? | -13% | 2% | 2.8µM*
Cc1cc([N+](=O)[O-])c2c(c1C)C1C=CCC1C(c1ccccn1)N2 (stereo not drawn) | · | · | · | 22µM*
Cc1cc(/C=C2\C(=O)NC(=O)N(c3ccc(F)cc3)C2=O)c(C)n1-c1cccc(C(=O)O)c1 | 6% | -18% | 3% | ?
CCCC(=O)N1CCN(c2ccc(NC(=O)c3cccs3)cc2Cl)CC1 | 7% | -1% | 7% | -12%[57.1 µM]
COc1ccc(C(c2c(O)ccc3ccccc23)N2CCOCC2)c(OC)c1 (stereo not drawn) | -1% | 0% | -5% | 3.5µM*
O=C(NC(=S)NCCc1ccccc1)c1ccccc1 | 25% | 2% | -19% | 18µM*
O=C(O)CCc1ccc(-c2ccccc2)n1-c1cccc(C(=O)O)c1 | 21% | -9% | -15% | 11µM*
O=S(=O)(c1ccc2ccccc2c1)N1CCCCCC1 | 0% | 0% | 12% | 7%
CCCn1c(CC)nc([N+](=O)[O-])c1Sc1ccc(F)cc1 | 18µM* | 1% | -6% | 45µM*
CN(C)CC(CCC(CN(C)C)C(=O)c1ccccc1)C(=O)c1ccccc1 (stereo not drawn) | 28µM* | -4% | 1% | 2µM*
SMILES | FMDV antiviral | Tb PYK inh | RE007 growth inh | Sm TGR inh
COc1ccc(CCNc2nc3cc(OC)c(OC)cc3c3nc(-c4ccccc4)nn23)cc1OC | 4.5µM* | 1% | · | -7%
Cc1ccc(N2C(=O)c3ccccc3C2C(=O)c2ccc(C)c(C)c2O)cc1 (stereo not drawn) | 13% | -8% | 3% | 4.5µM*
O=C(O)c1cccc(N/N=C/c2cc(Br)cc(Br)c2O)c1 | 21% | -15% | ? | -8%
COc1ccc(N2C(=O)[C@@H]3C(c4cccnc4)=NO[C@@H]3C2=O)cc1 | -2% | -7% | -29% | 7.1µM*
CC(=O)Nc1cccc(C(=O)/C=C/c2ccc(Br)cc2)c1 | 25µM* | 3% | ? | -18%
CCCCn1c(SCc2ccc(Cl)cc2)nc2c1c(=O)[nH]c(=O)n2C | 35µM* | -15% | 2% | -2%
CCc1ccc(-n2c(=O)c3cccnc3n2CC(=O)Nc2cc(F)ccc2F)cc1 | -5% | 3% | · | 0%
Nc1c(NC/C=C\COc2cc(CN3CCCCC3)ccn2)c(=O)c1=O | · | 5% | · | ·
CC(=O)Nc1ccc(-c2csc(N/N=C\c3ccncc3)n2)cc1 | -11% | -17% | -11% | ?
O=C1/C(=C/C=C/c2ccco2)SC(=S)N1NS(=O)(=O)c1ccccc1 | -15% | -13% | -12% | 1.8µM*
CCc1nnc2n1N=C(c1ccccc1)CS2 | -13% | 1% | -1% | 45µM*
COc1cc2c(cc1OC)C(C)N(C(=O)C1COc3ccccc3O1)CC2 (stereo not drawn) | 25µM* | -3% | 23% | -1%
Cc1ccc(Cl)cc1N1CCN(C(=O)CN(c2ccccc2)S(=O)(=O)N(C)C)CC1 | 20µM* | 3% | 4% | 11%
Cc1ccc(NC(=O)c2oc3c(c2C)-c2[nH]ncc2CC3)c(Cl)c1 | 32% | 2% | · | -12%
CC(C)C(OC(=O)c1cccs1)C(=O)NCc1ccco1 (stereo not drawn) | -3% | -3% | 9% | 35µM*
CNC1=C([N+](=O)[O-])CC([N+](=O)[O-])=C(N2CCNCC2)N1C | -3% | -7% | -22% | 14µM*
O=C(Cn1cc(S(=O)(=O)N2CCN(c3ccccc3F)CC2)c2ccccc2c1=O)Nc1cccc(C(F)(F)F)c1 | 2% | 1% | · | 8%
COc1ccc(CCNC(=O)c2ccc(Cl)c(S(=O)(=O)N3CCCCCC3)c2)cc1 | 14µM* | -5% | -12% | 5%
c1ccc(CNc2ncnc3sc4c(c23)CCC4)nc1 | ? | -6% | -19% | 12%
CC(=O)Nc1cccc(C(=O)/C=C/c2ccc(N(C)C)cc2)c1 | 26% | 2% | 18% | -10%
COc1ccc(CN(C(=O)/C=C/c2ccco2)C2CCS(=O)(=O)C2)cc1 (stereo not drawn) | 10% | -6% | 2% | 2µM*
CCc1nc2ccccc2c(C(=O)OCC(=O)NCc2ccco2)c1C | -19% | -3% | 27% | 35µM*
CCCN(N=Nc1cccc([N+](=O)[O-])c1)c1cccc([N+](=O)[O-])c1 | · | 0% | 4% | 50µM*
CCOC(=O)/C(C#N)=C/C1=C(N2CCOCC2)C(C)(C)OCC1 | -6% | -4% | -14% | 28µM*
CCN(CC)S(=O)(=O)c1ccc(NC(=O)c2ccccc2N(C)S(C)(=O)=O)cc1 | 9% | 6% | -2% | -1%
COCC(=O)Nc1cc(C(=O)N2CCCC(C(C)=O)C2)cc2nc(-c3ccccc3)n(C)c12 (stereo not drawn) | -8% | · | · | ·
CCCN(CCC)C(=O)Cn1c(=O)n(-c2ccc(C)c(C)c2)c(=O)c2c3c(sc21)CCCCC3 | -29% | 3% | · | -3%
O=C(OCc1nc2scc(-c3ccccc3)c2c(=O)[nH]1)c1cc(Cl)ccc1[N+](=O)[O-] | ? | -9% | -5% | 0%
